D1 mod: D1 dopamine receptor (human) allosteric modulation; HEK293 D1, CRE-luciferase, dopamine EC30 potentiation; actives deviate in either direction; B-score at 10 µM; 58,000 tested, 5.9% active; AID 641;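 active = luminescence count or its row- and column-corrected plate score outside the 99.7% band of the plate's sample wells, on either side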
PTK2B oligo ant: blocks oligomerization of human Pyk2 in cells | Q293 cells, Pyk2 FERM NanoBiT luminescence; active compounds read low | z-score (the deposit names both 25 µM and 10 µM) | 99,000 tested, 0.83% active | AID 1347419;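 active = Z-score of -3 or lower, scaled per plate to the spread of control and sample wells; inactive = z-score above -3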;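 also: negative z-score means lost luminescence so less FERM oligomerization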
FAK inh: blocks human focal adhesion kinase activity; Q05397; biochemical FAK kinase activity assay; inhibition, %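 (tested at 7 µM)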; 97,000 tested, 0.84% active; AID 727; in the data active = inhibition above about 19%;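 also: 0% = DMSO and 100% = reference compound high control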
CD11b adhes enh: CD11b/CD18-fibrinogen binding enhancement; P05107+P11215; K562 CD11b/CD18 adhesion to fibrinogen, ATPlite luminescence; activation, % at 10 µM; 93,000 tested, 0.07% active; AID 1499;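 active = 10 µM primary screen giving 50% or more activity, confirmed by 40% or more on retest at that dose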
hDAT+cocaine: human DAT dopamine uptake with cocaine, either direction. 110,000 tested, 1.3% active. Q01959. LLC-PK1 hDAT cells, [14C]-dopamine uptake with cocaine IC80; actives deviate in either direction. AID 449768. B-score at 10 µM;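 active = Z score or B-score, a plate-position-corrected score, falls beyond the plate's 99.7% confidence bounds, in either direction; inactive = both scores lie inside the 99.7% bounds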;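 also: scored against the spread of the other compound wells on the same plate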
Target sequence (Q01959 whole entry, looked up): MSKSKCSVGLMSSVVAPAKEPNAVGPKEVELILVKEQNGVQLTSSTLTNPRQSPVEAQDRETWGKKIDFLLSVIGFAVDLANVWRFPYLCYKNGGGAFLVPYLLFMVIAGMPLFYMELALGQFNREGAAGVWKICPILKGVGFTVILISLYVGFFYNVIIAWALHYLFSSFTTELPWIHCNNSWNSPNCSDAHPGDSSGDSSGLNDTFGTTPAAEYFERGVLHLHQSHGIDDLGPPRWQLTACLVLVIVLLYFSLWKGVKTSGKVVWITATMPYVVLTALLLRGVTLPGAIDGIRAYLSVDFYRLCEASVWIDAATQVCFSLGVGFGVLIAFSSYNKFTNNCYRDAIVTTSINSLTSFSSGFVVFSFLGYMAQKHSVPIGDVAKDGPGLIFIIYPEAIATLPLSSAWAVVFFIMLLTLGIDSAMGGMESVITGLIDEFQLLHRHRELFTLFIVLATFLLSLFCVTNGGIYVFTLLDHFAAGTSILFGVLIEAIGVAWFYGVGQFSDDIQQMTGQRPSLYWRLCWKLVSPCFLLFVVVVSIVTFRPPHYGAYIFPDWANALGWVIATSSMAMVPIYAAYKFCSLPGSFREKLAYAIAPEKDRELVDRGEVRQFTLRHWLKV
Mac1 fbg inh: inhibitors of human CD11b/CD18 binding to fibrinogen; AID 1497; P05107+P11215; K562 CD11b/CD18 adhesion to fibrinogen, ATPlite luminescence; Mn2+ added to activate the integrin; 93,000 tested, 0.54% active; inhibition, % at 10 µM;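 active = primary inhibition of 50% or more at 10 µM, then 40% or more on retest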
* = called active by the depositor; nt = not tested or not shown. This excerpt belongs to a sample that is enriched for hits.

SMILES	D1 mod	PTK2B oligo ant	FAK inh	CD11b adhes enh	hDAT+cocaine	Mac1 fbg inh
COc1ccc(NC(=O)C2Cc3ccccc3CN2C(=O)c2ccccc2)cn1 (configuration not stated)	-0.28	0.11	2	-3	2.9*	-14
CCOC(=O)c1cccc(NC(=O)Nc2cc(OC)ccc2OC)c1	-0.78	-3.4*	0	-1	-0.21	8
O=C(NCCN1CCCC1)c1ccc2c(=O)n(CCc3ccccc3)c(=O)[nH]c2c1	-3.7*	-0.49	2	1	-8.2*	-3
Cc1[nH]c2ccccc2c1-c1nc2ccccc2[nH]1	-2.7*	-0.66	nt	0	-0.19	-2
CN(C)S(=O)(=O)n1cnc2ccccc21	-0.32	-0.78	0	3	-0.55	-9
Clc1ccc2[nH]c3c(NCCCN4CCOCC4)ncnc3c2c1	0.91	1.4	12	0	-0.33	15
Nc1c(-c2ccc(Cl)cc2)cnn1-c1cccc([N+](=O)[O-])c1	nt	-0.62	10	nt	-3*	nt
CCOc1ccc2nc(Nc3nc4c(c(=O)[nH]3)CCC4)nc(C)c2c1	0.061	nt	nt	nt	nt	nt
CCOC(=O)c1ccc2nc(C)c3c(c2c1)OC(C)C3 (configuration not stated)	-2.7*	-1.1	0	-3	0.17	1
COc1ccc2nc3c(cc2c1)c(NC(=O)c1cccs1)nn3CC(C)C	-2.4	-3.4*	6	14	nt	12
COc1cc2[nH]c(=S)n(CC3CCCO3)c(=O)c2cc1OC (configuration not stated)	1.9	0.64	-1	3	1	-14
COc1ccc(/C=C/C(=O)c2ccc(NC(=O)c3cccs3)cc2)cc1OC	nt	-0.74	1	23	0.64	13
O=C(COC(=O)c1cccnc1Cl)Nc1nc(-c2ccccc2)cs1	nt	nt	nt	0	nt	27
COc1cc(CNCCc2c[nH]c3ccccc23)ccc1OCc1ccc(F)cc1	nt	0.44	1	-2	4.4*	30
O=C(NC12CC3CC(CC(C3)C1)C2)c1ccc(S(=O)(=O)N2CCOCC2)cc1	0.24	0.79	-3	-2	2.5*	-1
Cc1ccc(C)c(OCC(O)CN2CCCCC2C)c1 (configuration not stated)	-6*	0.04	1	-5	0.41	-20
CCCC(=O)Nc1nc2ccc(C(=O)OCC)cc2s1	nt	nt	9	-3	0.65	16
CC(C)=CC(=O)Nc1ccc2c(c1)OCO2	-5.2*	0.46	0	-7	-0.12	-5
Cc1[nH]n(-c2cccc3ccccc23)c(=O)c1/C=N/c1sc2c(c1C#N)CCC2	nt	0.13	0	-13	0.45	100*
CCOC(=O)c1c(C)[nH]c(C)c1C(=O)COC(=O)c1ccc(Cl)c(S(=O)(=O)NCc2ccccc2)c1	nt	-1.9	0	-6	-0.69	13
COCCN1Cc2cccc(C(=O)NC(C)c3cccs3)c2C1=O (configuration not stated)	nt	-0.48	-6	-1	0.055	-25
N#Cc1nc(-c2ccccc2F)oc1NCCc1ccccc1	nt	0.06	8	nt	-1	nt
COc1ccc(C(=O)N=c2nc3ccccn3s2)cc1	-4.8*	-0.87	nt	-8	0.2	49
NC(=O)NC(CCC(=O)O)C(=O)O (configuration not stated)	nt	nt	nt	nt	-2.1	nt
CCCc1nnc(NC(=O)c2c(O)c3cccc4c3n(c2=O)CC4)s1	nt	nt	nt	38	0.37	93*
SMILES	D1 mod	PTK2B oligo ant	FAK inh	CD11b adhes enh	hDAT+cocaine	Mac1 fbg inh
O=C1c2c(O)cc(O)cc2O[C@@]12c1c(cc(O)c3c1O[C@H](c1ccc(O)cc1)[C@@H](O)C3)O[C@@H]2c1ccc(O)cc1	nt	nt	nt	nt	2.2*	nt
CCc1ccccc1N1C(=O)c2cccc3c(N4CCOCC4)c([N+](=O)[O-])cc(c23)C1=O	nt	-3*	0	nt	-0.19	nt
NC(=O)[C@H](Cc1cc2ccccc2s1)NC(=O)[C@@H]1CC2(CC(c3cccc(NC(=O)[C@@H]4CCC(=O)N4)c3)=NO2)CN1C(=O)/C=C/c1c(F)cccc1Cl (some centres not stated)	nt	nt	-1	148*	0.32	1
N=c1c(C(=O)NCc2ccco2)cc2c(=O)n3ccccc3nc2n1CCc1ccccc1	-3	-1.4	5	10	4.1*	2
CC1CCCCN1CCNC(=O)c1cc2c(-c3ccccc3F)nn(C)c2s1 (configuration not stated)	-5.7*	nt	4	-1	0.68	-12
CC(=O)Nc1nc2n(n1)C(c1ccc(F)cc1)C=C(c1ccccc1)N2 (configuration not stated)	2	-0.42	1	3	0.23	38
COc1ccc(OCCC(=O)OCC(=O)NCc2ccccc2)cc1	nt	nt	nt	6	nt	-8
Cc1ccccc1-n1c(SCC(=O)c2cc(C)n(C)c2C)nnc1-c1ccncc1	0.24	0.69	-2	0	1.6	10
CCC(=O)N[C@@H]1CC(C(C)(C)NC(=O)CC)CC=C1C (some centres not stated)	0.4	1.1	4	-7	-9.9*	4
CNC(=O)COC(=O)c1ccc(-c2nc3ccccc3s2)s1	nt	1.6	-1	11	0.01	64*
O=S(=O)(NCc1ccc(Cl)cc1)c1cnc[nH]1	0.27	0.31	0	6	-1.3	4
COc1ccccc1-n1c(C)cc(C=O)c1C	nt	0.81	1	3	-0.81	-2
Cc1ccccc1NC(=O)CSc1nc2ccccc2o1	nt	0.79	1	2	-0.34	1
CN(CC(=O)Nc1ccc(N2CCOCC2)cc1)CC(=O)Nc1ccccc1C#N	nt	nt	nt	-1	nt	8
COc1ccccc1-n1c(=O)[nH]c2c(C(N)=O)nc(-c3cccnc3)nc21	18*	nt	nt	nt	-1.5	nt
COc1cc(NC(=O)c2ccccc2)cc(OC)c1	-1.2	0.29	nt	2	2	-4
COC(=O)C(O)(CC(=O)Nc1cc(Cl)ccc1Cl)C(F)(F)F (configuration not stated)	nt	1.4	-2	nt	0.46	nt
CCOC(=O)c1ccc2nc(NC(=O)c3cccs3)sc2c1	-0.85	-1.9	3	nt	0.085	nt
Cc1sc2ncnc(Sc3nnnn3-c3ccccc3)c2c1C	-4.8*	-2.1	9	-5	-0.34	0
COc1ccc(N=c2oc3c(OC)cccc3cc2C(=O)NCc2ccco2)cc1OC	-3.9*	1.6	nt	9	0.041	-9
O=C(CSc1nnc(-c2c[nH]c3ccccc23)o1)N(Cc1ccccc1)c1ccc(F)cc1	-1	-3.3*	-1	nt	2.5	nt
Cc1cc(C)c(C#N)c(SCC(=O)c2ccc(Cl)cc2Cl)n1	nt	-1.6	-4	nt	-1.2	nt
O=C(CN1CCN(C(c2ccccc2)c2ccccc2)CC1)NC(=O)NCc1ccco1	0.33	-0.99	3	6	0.096	-5
O=C(O)Cc1coc(-c2ccc(F)cc2)n1	-0.0029	0.17	-3	3	-8.5*	-10
O=c1c(-c2ccc(Br)cc2)coc2c(CN3CCOCC3)c(O)ccc12	-1.9	-0.62	3	nt	0.73	nt
Cc1c(NC(=O)OCCNC(=O)COc2c(Cl)cccc2Cl)sc(=S)n1C	nt	0.13	5	nt	0.73	nt
O=C(Nc1ccc(S(=O)(=O)N2CCOCC2)cc1)c1ccc(Cl)cc1	-1.4	nt	nt	nt	-0.6	nt
CN(C)C(=O)N1CCC(C(=O)NCC2CCCO2)CC1 (configuration not stated)	-1	0.02	-1	-9	nt	5

Screening results (PubChem)
